# Results filed as inconclusive are left out. Activity calls are given as the source filed them. Calls come from the whole dose curve; as a rule, active = well fitted curve in the direction sought with a large enough effect; inconclusive = small, poorly fitted or top-dose-only effect, or another doubt; inactive = no such curve, though single readings can be large; an effect the other way counts as inactive or inconclusive.
# Tests used:
# [1] = Quantitative High-Throughput drug screen in 47 multiple myeloma cell lines against the NCATS MIPE library collection: JIM3_ECACC cell viability assay (AID 1918963; note: nearly all actives have a fitted effect of over 35% in size)
# How it was run: (§1)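 Myeloma cell lines, 500 cells per well, exposed to MIPE 4.0 library compounds for 48 h at 37C, 5% CO2. Viability from ATP by CellTiter-Glo luminescence; normalised to DMSO (100%) and media-only (0%) wells.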
# [2] = Quantitative High-Throughput drug screen in 47 multiple myeloma cell lines against the NCATS MIPE library collection: JIM1_ECACC cell viability assay (AID 1918964)
# How it was run: (§2)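 Approved and investigational drugs from MIPE 4.0 were added by pin tool to 500 cells per well. After 48 hours at 37C, ATP-based CellTiter-Glo luminescence indicated remaining viability.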
# [3] = Quantitative High-Throughput drug screen in 47 multiple myeloma cell lines against the NCATS MIPE library collection: INA6_PLB cell viability assay (AID 1918965; note: nearly all actives have a fitted effect of over 55% in size)
# How it was run: as §1
# [4] = Quantitative High-Throughput drug screen in 47 multiple myeloma cell lines against the NCATS MIPE library collection: JJN3_DSMZ cell viability assay (AID 1918966; note: nearly all actives have a fitted effect of over 50% in size)
# How it was run: as §2
# [5] = Quantitative High-Throughput drug screen in 47 multiple myeloma cell lines against the NCATS MIPE library collection: Karpas25_ECACC cell viability assay (AID 1918968; note: nearly all actives have a fitted effect of over 35% in size)
# How it was run: as §2
# [6] = Quantitative High-Throughput drug screen in 47 multiple myeloma cell lines against the NCATS MIPE library collection: KMS27_JCRB cell viability assay (AID 1918970); note: nearly all actives have a fitted effect of over 30% in size
# How it was run: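 Luminescent ATP read-out (CellTiter-Glo, 5 min at room temperature) after 48 h compound exposure of 500 KMS27_JCRB cells per well; DMSO wells define full viability and media-only wells zero.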
# [7] = Quantitative High-Throughput drug screen in 47 multiple myeloma cell lines against the NCATS MIPE library collection: KMS12PE_JCRB cell viability assay (AID 1918972); note: nearly all actives have a fitted effect of over 30% in size
# How it was run: as §1
# [8] = Quantitative High-Throughput drug screen in 47 multiple myeloma cell lines against the NCATS MIPE library collection: KMS20_JCRB cell viability assay (AID 1918973); note: nearly all actives have a fitted effect of over 45% in size
# How it was run: as §2
# [9] = Quantitative High-Throughput drug screen in 47 multiple myeloma cell lines against the NCATS MIPE library collection: KMS21BM_JCRB cell viability assay (AID 1918974); conditions: ATP luminescence, 48 h; viability: at 45.8 µM (top of the series) unless noted
# How it was run: as §2
# [10] = Quantitative High-Throughput drug screen in 47 multiple myeloma cell lines against the NCATS MIPE library collection: MMM1_PLB cell viability assay (AID 1918976); note: nearly all actives have a fitted effect of over 35% in size
# How it was run: (§3)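 500 cells/well per myeloma line exposed to pinned MIPE 4.0 compounds for 48 h at 37 °C, 5% CO2. Viability read as ATP by CellTiter-Glo luminescence, normalised to DMSO-only (100%) and media-only (0%) wells.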
# [11] = Quantitative High-Throughput drug screen in 47 multiple myeloma cell lines against the NCATS MIPE library collection: MOLP8_DSMZ cell viability assay (AID 1918977); note: nearly all actives have a fitted effect of over 45% in size
# How it was run: as §3
# [12] = Quantitative High-Throughput drug screen in 47 multiple myeloma cell lines against the NCATS MIPE library collection: NCIH929_DSMZ cell viability assay (AID 1918978); note: nearly all actives have a fitted effect of over 35% in size
# How it was run: as §3
# [13] = Quantitative High-Throughput drug screen in 47 multiple myeloma cell lines against the NCATS MIPE library collection: MM1S_ATCC cell viability assay (AID 1918980); note: nearly all actives have a fitted effect of over 45% in size
# How it was run: as §3
# [14] = Quantitative High-Throughput drug screen in 47 multiple myeloma cell lines against the NCATS MIPE library collection: MM1R_ATCC cell viability assay (AID 1918981); note: nearly all actives have a fitted effect of over 35% in size
# How it was run: as §3
# [15] = Quantitative High-Throughput drug screen in 47 multiple myeloma cell lines against the NCATS MIPE library collection: H1112_PLB cell viability assay (AID 1918967; note: nearly all actives have a fitted effect of over 30% in size)
# How it was run: as §2
# [16] = Quantitative High-Throughput drug screen in 47 multiple myeloma cell lines against the NCATS MIPE library collection: LP1_DSMZ cell viability assay (AID 1918982); note: nearly all actives have a fitted effect of over 35% in size
# How it was run: as §3
# [17] = Quantitative High-Throughput drug screen in 47 multiple myeloma cell lines against the NCATS MIPE library collection: KMS12BM_JCRB cell viability assay (AID 1918971); note: nearly all actives have a fitted effect of over 35% in size
# How it was run: (§4)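 CellTiter-Glo luminescence (ATP) after 48 h compound exposure, 37C/5% CO2; 500 cells/well; MIPE 4.0 approved/investigational drugs pinned in; DMSO = 100%, media only = 0% viability.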
# [18] = Quantitative High-Throughput drug screen in 47 multiple myeloma cell lines against the NCATS MIPE library collection: KMS26_JCRB cell viability assay (AID 1918975); note: nearly all actives have a fitted effect of over 45% in size
# How it was run: as §4
# [19] = Quantitative High-Throughput drug screen in 47 multiple myeloma cell lines against the NCATS MIPE library collection: OCIMY1_PLB cell viability assay (AID 1918979); note: nearly all actives have a fitted effect of over 35% in size
# How it was run: as §3
# [20] = Quantitative High-Throughput drug screen in 47 multiple myeloma cell lines against the NCATS MIPE library collection: KHM11_PLB cell viability assay (AID 1918962); note: nearly all actives have a fitted effect of over 35% in size
# How it was run: as §1
# Potency is the fitted concentration of half-maximal effect.
SMILES,Potency [1],Potency [2],Potency [3],Potency [4],Potency [5],Potency [6],Potency [7],Potency [8],Potency [9],Potency [10],Potency [11],Potency [12],Potency [13],Potency [14],Potency [15],Potency [16],Potency [17],Potency [18],Potency [19],Potency [20]
Cn1cncc1[C@@](N)(c1ccc(Cl)cc1)c1ccc2c(c1)c(-c1cccc(Cl)c1)cc(=O)n2C,16600 nM (active),935 nM (active),4690 nM (active),8330 nM (active),4180 nM (active),7430 nM (active),3320 nM (active),11800 nM (active),16600 nM (active),14800 nM (active),7430 nM (active),5260 nM (active),6620 nM (active),23500 nM (active),,,,,,
Cc1c(C)n(Cc2ccc(-c3ccccc3C(=O)O)cc2)c2ccc(C(=O)N[C@@H](C)c3ccc([N+](=O)[O-])cc3)cc12,13200 nM (active),93.5 nM (active),18700 nM (active),,,83.3 nM (active),118 nM (active),11800 nM (active),148 nM (active),,,26400 nM (active),5260 nM (active),,18700 nM (active),inactive,,,,
CCC1=C[C@@H]2CN(C1)Cc1c([nH]c3ccccc13)[C@@](C(=O)OC)(c1cc3c(cc1OC)N(C)[C@@H]1[C@@](O)(C(=O)OC)[C@H](OC(C)=O)[C@]4(CC)C=CCN5CC[C@]31[C@@H]54)C2,14.8 nM (active),1.9 nM (active),,7430 nM (active),18.7 nM (active),4.7 nM (active),9.3 nM (active),23.5 nM (active),33.2 nM (active),1870 nM (active),33.2 nM (active),2090 nM (active),372 nM (active),187 nM (active),148 nM (active),33.2 nM (active),26.4 nM (active),2960 nM (active),2090 nM (active),
Nc1ccc(S(=O)(=O)Nc2ncccn2)cc1,inactive,,inactive,,inactive,inactive,inactive,,,,inactive,,inactive,inactive,,inactive,inactive,inactive,inactive,
Cc1c(Cn2c(C)nc3c(C(=O)O)cc(N4CCOCC4)cc32)cccc1C(F)(F)F,9350 nM (active),,16600 nM (active),,,,inactive,93.5 nM (active),,,inactive,,66.2 nM (active),,,inactive,,,inactive,
CC(C)=CCCC(C)=CCCC(C)=CCSc1ccccc1C(=O)O,,,,1180 nM (active),2350 nM (active),,,5260 nM (active),5900 nM (active),1320 nM (active),1480 nM (active),526 nM (active),5260 nM (active),3320 nM (active),,,1660 nM (active),4180 nM (active),33.2 nM (active),1180 nM (active)
O=C(O)CCCc1c[nH]c2ccccc12,inactive,,inactive,,inactive,inactive,inactive,,,,inactive,inactive,,,inactive,inactive,,inactive,inactive,
CC[C@@H]1C(=O)N(C)c2cnc(Nc3ccc(C(=O)NC4CCN(C)CC4)cc3OC)nc2N1C1CCCC1,23.5 nM (active),,83.3 nM (active),7430 nM (active),4690 nM (active),,1660 nM (active),6620 nM (active),,13200 nM (active),4690 nM (active),2350 nM (active),4180 nM (active),1180 nM (active),,166 nM (active),23.5 nM (active),3720 nM (active),469 nM (active),
CN1c2cc(O)c(N=NC(N)=O)cc2CC1S(=O)(=O)O (stereo unspecified),inactive,inactive,inactive,,inactive,inactive,inactive,inactive,,,inactive,inactive,,inactive,,inactive,inactive,inactive,,
Cn1c2cc(S(C)=O)sc2c2cnn(Cc3cccc(N)c3)c(=O)c21 (stereo unspecified),inactive,inactive,,inactive,inactive,,inactive,,,3320 nM (active),,inactive,inactive,inactive,,,inactive,inactive,inactive,
c1ccc2c(CCNc3ccc(Nc4ccncc4)cc3)c[nH]c2c1,16600 nM (active),,23500 nM (active),20900 nM (active),,4180 nM (active),5260 nM (active),10500 nM (active),,13200 nM (active),,20900 nM (active),2960 nM (active),3320 nM (active),18700 nM (active),,,,inactive,
Cn1c(=O)n(-c2ccc(C(C)(C)C#N)cc2)c2c3cc(-c4cnc5ccccc5c4)ccc3ncc21,132 nM (active),20.9 nM (active),16.6 nM (active),148 nM (active),10.5 nM (active),,52.6 nM (active),372 nM (active),,209 nM (active),16.6 nM (active),,296 nM (active),,,,,209 nM (active),66.2 nM (active),
